# Measured values: the supplement of paper PMC7695840
# Counter-ions that a name gives are not always drawn.
# Columns and labels:
# [1] = test system: Staphylococcus aureus MW2 delta-mecA (mecA-); experiment: normalized GFP fluorescence (growth of mecA- strain) (fraction of control range); higher = more growth of mecA- strain; conditions: compound concentration: 150 uM; cefoxitin: subinhibitory; fluorescent label: GFP
# Summary of the method: (§1)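 Pre-induced S. aureus MW2 mecA+ (DsRed) and ΔmecA (GFP) cells were mixed 1:1 in LB with a daily-set subinhibitory cefoxitin dose. They were dispensed at 5 µL/well onto 150 μM compound (1.5% DMSO) in 1536-well plates, single replicate. Growth was 20 h at 37 °C, 90% humidity, unshaken, and DsRed (540/590) and GFP (485/520) were then read. Each channel was scaled per plate between the medians of the single-strain controls. Plates with high No Treatment ratios and rows with DsRed/GFP >10 were excluded.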
# [2] = test system: Staphylococcus aureus MW2 (mecA+); experiment: normalized DsRed fluorescence (growth of mecA+ strain) (fraction of control range); higher = more growth of mecA+ strain; conditions: compound concentration: 150 uM; cefoxitin: subinhibitory; fluorescent label: DsRed
# Summary of the method: as §1
SMILES,normalized GFP fluorescence [1],normalized DsRed fluorescence [2]
Cc1nc(=O)c2cc(CN(C)c3ccc(C(=O)N[C@@H](CCC(=O)O)C(=O)O)s3)ccc2[nH]1 [Raltitrexed (Tomudex)],0.657,0.532
COc1cc(N)c(Cl)cc1C(=O)NC1CCN(CCCOc2ccc(F)cc2)CC1OC (stereo unspecified),0.458,0.643
C=C[C@H]1CN2CC[C@H]1C[C@H]2[C@H](O)c1ccnc2ccc(OC)cc12,0.628,0.748
NS(=O)(=O)c1cc2c(cc1Cl)NC(C(Cl)Cl)NS2(=O)=O (stereo unspecified),0.381,0.814
CC(C)(C)NC(=O)[C@H]1CC[C@H]2[C@@H]3CC[C@H]4NC(=O)C=C[C@]4(C)[C@H]3CC[C@]12C,0.27,0.691
CCCCNc1ccc(C(=O)OCCN(C)C)cc1,0.243,0.719
CC(=O)[C@H]1CC[C@H]2[C@@H]3CCC4=CC(=O)CC[C@]4(C)[C@H]3CC[C@]12C,0.278,0.415
CCCCC1=NC2(CCCC2)C(=O)N1Cc1ccc(-c2ccccc2-c2nnn[nH]2)cc1,0.0654,0.337
NNC(=O)c1ccncc1,0.19,1.03
CSCC[C@H](NC(=O)[C@H](Cc1c[nH]c2ccccc12)NC(=O)CCNC(=O)OC(C)(C)C)C(=O)N[C@@H](CC(=O)O)C(=O)N[C@@H](Cc1ccccc1)C(N)=O,0.461,0.68
O=C(OOC(=O)c1ccccc1)c1ccccc1,0.437,0.519
Cc1ccc(Nc2c(F)cccc2Cl)c(CC(=O)O)c1,0.0553,0.183
NC[C@@H]1O[C@H](O[C@H]2[C@@H](O)[C@H](O[C@@H]3[C@@H](O)[C@H](N)C[C@H](N)[C@H]3O[C@H]3O[C@H](CN)[C@@H](O)[C@H](O)[C@H]3N)O[C@@H]2CO)[C@H](N)[C@@H](O)[C@@H]1O,0.217,0.718
CNC(=O)c1cc(Oc2ccc(NC(=O)Nc3ccc(Cl)c(C(F)(F)F)c3)c(F)c2)ccn1 [Regorafenib (BAY 73-4506)],0.0128,0.0729
CN(C)CCN(Cc1ccccc1)c1ccccn1,0.488,0.468
CC[C@@H]1C(=O)OC[C@@H]1Cc1cncn1C,0.483,0.892
COc1cc(NC(C)CCCN)c2ncccc2c1 (stereo unspecified),-0.00346,0.672
CC(=O)[C@H]1CC[C@H]2[C@@H]3C[C@H](C)C4=CC(=O)CC[C@]4(C)[C@H]3[C@@H](O)C[C@]12C,0.258,0.378
CCOc1ccccc1OC(c1ccccc1)C1CNCCO1 (stereo unspecified) [Reboxetine mesylate],0.435,0.581
C[C@H]1[C@H](OC(=O)CCC(=O)O)O[C@@H]2O[C@@]3(C)CC[C@H]4[C@H](C)CC[C@@H]1[C@@]24OO3,0.737,0.712
CCC(=O)O[C@]1(C(=O)CCl)[C@@H](C)C[C@H]2[C@@H]3CCC4=CC(=O)C=C[C@]4(C)[C@@]3(F)[C@@H](O)C[C@@]21C [Clobetasol propionate],-0.000558,1.15
Cc1ccc(N(CC2=NCCN2)c2cccc(O)c2)cc1,0.3,0.634
CC(=O)O[C@H]1C(=O)[C@@]2(C)[C@H]([C@H](OC(=O)c3ccccc3)[C@]3(O)C[C@H](OC(=O)[C@H](O)[C@@H](NC(=O)c4ccccc4)c4ccccc4)C(C)=C1C3(C)C)[C@]1(OC(C)=O)CO[C@@H]1C[C@@H]2O [Paclitaxel (Taxol)],0.188,0.669
CN1CCCC(n2nc(Cc3ccc(Cl)cc3)c3ccccc3c2=O)CC1 (stereo unspecified) [Azelastine hydrochloride (Astelin)],0.112,1.13
CC(=O)O[C@H]1C[C@@H]2CC[C@@H]3[C@H](CC[C@@]4(C)[C@H]3C[C@H]([N+]3(C)CCCCC3)[C@@H]4OC(C)=O)[C@@]2(C)C[C@@H]1N1CCCCC1,0.425,0.572
CCCN1CCCC[C@H]1C(=O)Nc1c(C)cccc1C [Ropivacaine HCl],0.242,1.01

SMILES,normalized GFP fluorescence [1],normalized DsRed fluorescence [2]
CC1=C(/C=C/C(C)=C/C=C/C(C)=C/CO)C(C)(C)CCC1,0.232,0.677
CN(C)CCC(c1ccccc1)c1ccccn1 (stereo unspecified),0.504,0.799
CCC(=O)O[C@H](CC(=O)O)C[N+](C)(C)C,0.307,1.23
CCCCc1nc(Cl)c(CO)n1Cc1ccc(-c2ccccc2-c2nnn[nH]2)cc1,0.297,0.864
COc1ccc(OC)c(C(O)CNC(=O)CN)c1 (stereo unspecified),0.301,0.764
CC1(C)S[C@@H]2[C@H](NC(=O)Cc3ccccc3)C(=O)N2[C@H]1C(=O)O,0.0214,0.0849
Cc1ccc(C(=O)Nc2ccc(S(=O)(=O)O)c3cc(S(=O)(=O)O)cc(S(=O)(=O)O)c23)cc1NC(=O)c1cccc(NC(=O)Nc2cccc(C(=O)Nc3cc(C(=O)Nc4ccc(S(=O)(=O)O)c5cc(S(=O)(=O)O)cc(S(=O)(=O)O)c45)ccc3C)c2)c1,0.319,0.63
CCCCCCCCCCCCCCCCCCCCCCO,0.3,0.765
Cc1[nH]c2ccccc2c1CCNCc1ccc(/C=C/C(=O)NO)cc1 [Panobinostat],0.228,1.43
CN1CCCN=C1COC(=O)C(O)(c1ccccc1)C1CCCCC1 (stereo unspecified),0.399,0.63
CC(C)C[C@H](NC(=O)[C@H](CCc1ccccc1)NC(=O)CN1CCOCC1)C(=O)N[C@@H](Cc1ccccc1)C(=O)N[C@@H](CC(C)C)C(=O)[C@@]1(C)CO1 [Carfilzomib (PR-171)],0.271,1.11
C[n+]1ccccc1C=NO,0.166,0.637
Cn1nnc2c(C(N)=O)ncn2c1=O [Temozolomide],0.456,1.11
CN(CCOc1ccc(NS(C)(=O)=O)cc1)CCc1ccc(NS(C)(=O)=O)cc1 [Dofetilide (Tikosyn)],0.244,1.28
Cc1cn([C@H]2C=C[C@@H](CO)O2)c(=O)[nH]c1=O,0.779,0.601
COc1ccc(CN(CCN(C)C)c2ncccn2)cc1,0.471,0.813
CN1CCN2c3ccccc3Cc3ccccc3C2C1 (stereo unspecified),0.0802,1.52
CCOc1cc(CC(=O)N[C@@H](CC(C)C)c2ccccc2N2CCCCC2)ccc1C(=O)O,-0.00461,0.578
Nc1ccc(S(=O)(=O)c2ccc(N)cc2)cc1,0.296,0.89
CN1CCC(=C2c3ccccc3CCc3sccc32)CC1 [Pizotifen malate],0.00361,1.4
Nc1nc(Cl)nc2c1ncn2[C@H]1C[C@H](O)[C@@H](CO)O1 [Cladribine],0.546,0.824
O=c1[nH]cnc2c1ncn2[C@H]1CC[C@@H](CO)O1 [Didanosine (Videx)],0.446,0.652
CN1CCCN=C1/C=C/c1cccc(O)c1,0.279,0.787
c1cc(CN2CCCNCCNCCCNCC2)ccc1CN1CCCNCCNCCCNCC1 [Plerixafor],0.396,0.938
CCOC(=O)C(C)(C)Oc1ccc(Cl)cc1,0.258,0.633
CN(C)CCOc1ccc(/C(=C(/CCCl)c2ccccc2)c2ccccc2)cc1,0.000588,0.0394

SMILES,normalized GFP fluorescence [1],normalized DsRed fluorescence [2]
O=C(O)COCCN1CCN(C(c2ccccc2)c2ccc(Cl)cc2)CC1 (stereo unspecified),0.0457,0.556
COCCCN1CCC(NC(=O)c2cc(Cl)c(N)c3c2OCC3)CC1 [Prucalopride],0.256,0.927
CC1=C(/C=C/C(C)=C/C=C/C(C)=C/C(=O)O)C(C)(C)CCC1,-0.00103,0.642
CC(COc1ccccc1)NC(C)C(O)c1ccc(O)cc1 (stereo unspecified),0.474,0.631
Clc1ccc2c(c1)CCc1cccnc1C2=C1CCNCC1 [Desloratadine],0.102,0.936
C[C@@H]1O[C@@H](OC[C@H]2O[C@@H](Oc3c(-c4ccc(OCCO)c(OCCO)c4)oc4cc(OCCO)cc(O)c4c3=O)[C@H](O)[C@@H](O)[C@@H]2O)[C@H](O)[C@H](O)[C@H]1O [Troxerutin],0.934,0.471
CN(C)CCc1c[nH]c2ccc(C[C@H]3COC(=O)N3)cc12,0.31,0.962
CC[N+](C)(C)Cc1ccccc1Br,0.178,0.523
CC12CC3CC(C)(C1)CC(N)(C3)C2,0.384,0.672
NNCCc1ccccc1,0.153,0.707
CC[C@@]1(O)C(=O)OCc2c1cc1n(c2=O)Cc2cc3c(CN(C)C)c(O)ccc3nc2-1,0.791,0.763
c1ccc2[nH]c(-c3cscn3)nc2c1,0.302,0.444
Cc1cn(-c2cc(NC(=O)c3ccc(C)c(Nc4nccc(-c5cccnc5)n4)c3)cc(C(F)(F)F)c2)cn1 [Nilotinib (AMN-107)],0.547,0.566
NS(=O)(=O)c1cc(C2(O)NC(=O)c3ccccc32)ccc1Cl (stereo unspecified),0.344,0.584
NS(=O)(=O)c1cc(Cl)c(Cl)c(S(N)(=O)=O)c1 [Dichlorphenamide (Diclofenamide)],0.31,0.653
Cc1nnc(NS(=O)(=O)c2ccc(N)cc2)s1,0.326,1.88
CC1=Nc2ccc(Cl)cc2S(=O)(=O)N1,0.259,0.639
NS(=O)(=O)c1cc2c(cc1C(F)(F)F)NCNS2(=O)=O,0.22,0.753
Nc1nc(=O)[nH]cc1F,0.282,0.62
O=C(O)C(=O)O.[NH-][C@@H]1CCCC[C@H]1[NH-].[Pt+2],0.253,1.17
CC(C)(C(=O)O)c1ccc(C(O)CCCN2CCC(C(O)(c3ccccc3)c3ccccc3)CC2)cc1 (stereo unspecified),0.393,1.03
Cc1cccc(C)c1NC(=O)C(C)N (stereo unspecified),0.842,0.486
CCCC1O[C@@H]2C[C@H]3[C@@H]4CCC5=CC(=O)C=C[C@]5(C)[C@H]4[C@@H](O)C[C@]3(C)[C@]2(C(=O)CO)O1 (stereo partly specified),0.226,1.12
CNCC[C@H](Oc1cccc2ccccc12)c1cccs1,-0.0294,0.838
CN(C)CCOC(=O)C(c1ccccc1)C1(O)CCCC1 (stereo unspecified),0.34,0.757
O=C1CN2Cc3c(ccc(Cl)c3Cl)N=C2N1,0.237,0.896
